NIH3T3 tox: kills NIH 3T3 cells | NIH 3T3 viability, CellTiter-Glo ATP luminescence, 48-72 h | Potency, µM (top dose mostly 96.7 µM), for inactives: top-dose activity change, negative = cytotoxicity, actives largely listed as inhibitors | hit rate 4.3% among 94,000 | AID 1345082; also: nearly all actives have a fitted effect of over 55% in size
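NIH 3T3 cells at 400 cells/well received 23 nL of compound by pintool and were incubated 48 or 72 h at 37 °C. Viability was read as ATP-coupled CellTiter-Glo luminescence.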
HEK cytotox: cytotoxic compounds in HEK 293 cells; Potency, µM (series often up to 115 µM), inactives show at the top dose activity change, negative = cytotoxicity, hits mostly inhibitors; hit rate 6.6% among 94,000; AID 1345083; HEK 293 viability, ATP luminescence (CellTiter-Glo), 48-72 h; also: nearly all actives have a fitted effect of over 60% in size
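Luminescence from cellular ATP, measured with CellTiter-Glo, indicates HEK 293 viability. Cells plated at 250 cells/well are treated with compound for 48 or 72 hr at 37 degree Celsius before reagent addition.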
NPR1 antag: human Npr1 receptor antagonism. hit rate 1.6% among 76,000. HEK293 hNpr1 GloSensor cGMP, ANP-stimulated luminescence. Potency, µM (highest dose often 46.3 µM), inactives show at the top dose activity change, negative = inhibition, most hits filed as inhibitors; calls by dose curve; also: nearly all actives have a fitted effect of over 60% in size
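Compound pre-incubated 30 min at room temperature on GloSensor-loaded HEK293 cells stably carrying hNpr1 and the pGS-40F cGMP biosensor. Stimulation uses hNppA at 0.1 nM final; luminescence is taken at baseline and 20 min post-agonist.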
GPT2 inh: blocks human glutamate pyruvate transaminase 2. Q8TD30. Potency, µM (series often up to 57.7 µM), inactives show top-dose activity change, negative = inhibition, hits mostly inhibitors. hit rate 0.25% among 100,000. Recombinant GPT2, coupled pyruvate oxidase/HRP Amplex Red fluorescence; also: nearly all actives have a fitted effect of over 60% in size
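Fluorescence of coupled pyruvate oxidase/HRP/Amplex Red system (50uM Amplex, 30 min, dark) reports pyruvate formed by GPT2. Enzyme reaction: 10ng/uL GPT2, 2mM L-alanine, 250uM a-KG, 30 min room temperature, pH 7.5; 50uM AOA control.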
FLuc inh: blocks purified firefly luciferase enzyme activity; purified P. pyralis luciferase, luminescence, biochemical; Potency, µM (series often up to 115 µM), usual class: inhibitors; hit rate 2.5% among 76,000; AID 1347043; also: nearly all actives have a fitted effect of over 65% in size
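Purified 10nM P. pyralis luciferase with 10uM D-luciferin and 10uM ATP in 50mM Tris acetate pH 7.5, 10mM Mg acetate, 0.01% Tween-20, 0.05% BSA. qHTS titration; luminescence read by CCD imager.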
* = called active by the depositor; i = inactive; ? = inconclusive; nt = no result given; [ ] = remark or other dose. Hits are enriched below; roughly 10% of the tested compounds scored in any of these assays. Unless noted, calls follow the shape of the dose curve; as a rule, active = well fitted curve in the direction sought with a large enough effect; inconclusive = small, poorly fitted or top-dose-only effect, or another doubt; inactive = no such curve, though single readings can be large; an effect the other way counts as inactive or inconclusive. % is scaled to controls: 0 for no effect and ±100 for the full control effect; potency is read from the fitted curve at half-maximal effect.

SMILES	NIH3T3 tox	HEK cytotox	NPR1 antag	GPT2 inh	FLuc inh
COC(=O)[C@@]1(C)C(=O)C=C[C@]2(C)c3c(O)cc(C(C)C)cc3[C@H](O)[C@@H](OC(C)=O)C12 (some centres not stated)	nt	nt	nt	i	nt
COc1ccc(C23CCC(=O)C=C2N(C)CC3)cc1OC (configuration not stated)	nt	nt	nt	-39%	nt
Cn1nc(-c2ccc(F)cc2)cc1[C@H]1CN2CC[C@H]1C[C@@H]2CNC(=O)NCc1ccccc1	?	25µM*	-16%	i	i
COc1cc2c(cc1OCc1ccccc1)N(C(=O)c1ccncc1)CC21CCN(C)CC1	-26%	?	1%	4%	i
O=C(NC1CCCCC1)OC[C@H]1C[C@@H]2CCN1C[C@@H]2c1cc(C2CCCC2)nc(-c2ccncc2)n1	?	?	?	-21%	i
C=C[C@H]1CN2CC[C@H]1C[C@@H]2CNC(=O)Nc1ccc(Oc2ccccc2)cc1	?	100µM*	4%[70.6 µM]	i	i
COc1cc2c(cc1CCc1ccccc1)N(C(=O)C(C)C)CC21CCN(C(C)=O)CC1	-98%[138 µM]	89µM*	4%[70.6 µM]	?	i
Cn1nc(C2CCCCC2)cc1[C@H]1CN2CC[C@H]1C[C@@H]2CNC(=O)COc1ccccc1	?	45µM*	0%	i	i
O=C1CO[C@H]2CN(Cc3ccccc3)C[C@H]2N1Cc1cccnc1	?	-12%[172 µM]	2%[70.6 µM]	1%[88.5 µM]	i
CCC(CC)c1cc([C@H]2CN3CC[C@H]2C[C@@H]3CNC(=O)COC)nc(-c2ccncc2)n1	?	-14%	3%	-3%	i
Cn1nc(-c2ccccc2)cc1[C@H]1CN2CC[C@H]1C[C@@H]2CNC(=O)Nc1ccccc1	50µM*	50µM*	0%[70.6 µM]	1%[88.5 µM]	i
O=C(NCc1ccc(F)cc1)[C@H]1CN2CCC1C[C@@H]2Cn1cc(-c2ccccn2)nn1 (some centres not stated)	-27%[174 µM]	-22%[172 µM]	6%[70.6 µM]	2%[88.5 µM]	i
CCCCCC(=O)N1C[C@H](C(=O)OCC)[C@H]2c3ccccc3N(CC3CC3)C(=O)[C@]21C	?	32µM*	nt	i	nt
C=C[C@H]1CN2CC[C@H]1C[C@@H]2CNC(=O)Nc1ccc(OC(F)(F)F)cc1	?	-12%[172 µM]	0%[70.6 µM]	-1%[88.5 µM]	i
CCC(CC)c1cc([C@H]2CN3CC[C@H]2C[C@@H]3CNC(=O)Nc2ccc(C(C)=O)cc2)nc(-c2ccncc2)n1	18µM*	25µM*	5%	i	i
CSc1cccc(NC(=O)NC[C@H]2C[C@@H]3CCN2C[C@@H]3CN(C)c2ccccc2)c1	32µM*	25µM*	-17%[70.6 µM]	i	?
Cc1nc(-c2ccco2)cc([C@H]2CN3CC[C@H]2C[C@@H]3CNC2CCOCC2)n1	?	?	1%[70.6 µM]	-4%[88.5 µM]	i
C#C[C@H]1CN2CC[C@H]1C[C@@H]2CNC(=O)Nc1ccc(C(C)=O)cc1	?	?	4%[70.6 µM]	5%[88.5 µM]	i
COc1ccc(-c2cc([C@H]3CN4CC[C@H]3C[C@@H]4CNC(=O)Nc3ccccc3)n(C)n2)cc1OC	?	?	-1%	0%	i
COc1ccc(C(=O)N2CCC3(CC2)c2nccn2-c2ccccc2CN3C)cc1	i	-3%	2%	i	i
Cn1nc(-c2cccs2)cc1[C@H]1CN2CC[C@H]1C[C@@H]2CNC(=O)NCc1ccccc1	-30%	-15%	0%	-4%	i
Cc1cc(CN2CCC3CC(=O)NCCC3C2)cc(C)n1 (configuration not stated)	4%[138 µM]	3%[172 µM]	nt	-7%[88.5 µM]	nt
O=C(NC1CC1)[C@H]1CN2CCC1C[C@@H]2Cn1cc(CSc2ccccc2)nn1 (some centres not stated)	-13%[174 µM]	-13%[172 µM]	-1%[70.6 µM]	4%[88.5 µM]	i
O=C(NCc1ccccc1)[C@H]1CN2CCC1C[C@@H]2Cn1cc(CSc2ccccc2)nn1 (some centres not stated)	-35%	-24%	-3%	-7%	i
Cn1nc(-c2ccccc2)cc1[C@H]1CN2CC[C@H]1C[C@@H]2CNC(=O)Nc1cccc(C#N)c1	-21%	-28%	5%	-6%	i
SMILES	NIH3T3 tox	HEK cytotox	NPR1 antag	GPT2 inh	FLuc inh
COc1cc2c(cc1OC1CCCC1)NC(=O)C21CCN(Cc2cccnc2)CC1	?	100µM*	-8%[70.6 µM]	-3%[88.5 µM]	i
CC[C@H]1CN2CC[C@H]1C[C@@H]2CNCc1ccc(OC)cc1	-24%[230 µM]	?	-4%[70.6 µM]	i	i
Cn1nc(-c2ccc3ccccc3c2)cc1[C@H]1CN2CC[C@H]1C[C@@H]2CNC(=O)Nc1ccccc1	20µM*	?	0%	-3%	i
C#C[C@H]1CN2CC[C@H]1C[C@@H]2CNC(=O)Nc1ccc(Oc2ccccc2)cc1	40µM*	40µM*	-1%[70.6 µM]	4%[88.5 µM]	i
COc1cc2c(cc1CCc1ccccc1)N(C(=O)c1ccnn1C)CC21CCN(C(C)=O)CC1	?	?	2%	-1%	i
COc1ccc(CN(Cc2ccc(OC)cc2)C[C@H]2C[C@@H]3CCN2C[C@@H]3c2cc(C3CCCC3)nn2C)cc1	20µM*	25µM*	2%	0%	i
CCC(CC)c1cc([C@H]2CN3CC[C@H]2C[C@@H]3CNC2CCN(C)CC2)nc(-c2ccncc2)n1	18µM*	14µM*	-8%	i	i
Oc1ccc2c3c1O[C@H]1[C@H](N(CCCl)CCCl)CC[C@@]4(O)[C@@H](C2)N(CC2CC2)CC[C@]314	nt	nt	nt	i[11.5 µM]	nt
C=C[C@H]1CN2CC[C@H]1C[C@@H]2CNC(=O)c1cc(OC)c(OC)c(OC)c1	45µM*	?	3%[70.6 µM]	-6%[88.5 µM]	i
CNC(=O)Oc1cccc2ccccc12	nt	nt	nt	8.9µM*	nt
CCC(CC)c1cc([C@H]2CN3CC[C@H]2C[C@@H]3CNC(=O)Nc2ccc(OC)cc2)nc(-c2ccncc2)n1	?	32µM*	-7%	i	i
COc1ccc(-c2cc3c(cn2)CN(C)CCN3)cc1OC	?	-43%[172 µM]	-11%[70.6 µM]	-46%[88.5 µM]	?
COc1ccc(-c2cc([C@H]3CN4CC[C@H]3C[C@@H]4CNC(=O)C3CCCCC3)n(C)n2)cc1OC	-19%	?	-1%	3%	i
COc1cc2c(cc1OC1CCCC1)NC(=O)C21CCN(Cc2nccs2)CC1	?	100µM*	-4%[70.6 µM]	i	i
COc1ccc(S(=O)(=O)NC[C@H]2C[C@@H]3CCN2C[C@@H]3CN2CCCCC2)cc1	100µM*	112µM*	3%[70.6 µM]	-15%[88.5 µM]	i
COc1cc2c(cc1OCc1ccccc1)N([S+](=O)([O-])c1cccnc1)CC21CCN(C)CC1	14µM*	?	2%	1%	i
COc1ccccc1-c1cc([C@H]2CN3CC[C@H]2C[C@@H]3COC(=O)NC2CCCCC2)nc(C)n1	?	11µM*	-2%	-31%	i
O=C(NCC[C@@H]1C[C@@H]2C=C[C@H]1C2)c1cn(Cc2ccccc2Cl)nn1	-24%	-19%	0%	?	i
